The list is not random: actives were taken first. Their share in the collection is about 1.3%.
p47phox inh: p47phox/p22phox peptide binding inhibitors, primary screen, biochemical, uHTS, NADPH oxidase regulatory subunit; 0.53% of 220,000 active; fluorescence polarization, 2 h; inhibition, % at 24.7 µM; Neutrophil cytosol factor 1 (Homo sapiens), P14598;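 also: 0% = p47phox with labelled peptide and 100% = labelled peptide alone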
eIF4E 4G PPI: eIF4E–eIF4G protein interaction inhibitors, primary screen, biochemical, uHTS, TR-FRET, eIF4GI fragment. Eukaryotic translation initiation factor 4E (Mus musculus) + Eukaryotic translation …. TR-FRET eIF4E-eIF4GI(517-606) binding, 2 h. 0.37% of 220,000 active. inhibition, % at 21.7 µM;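 also: 0% = full FRET control wells and 100% = background wells lacking eIF4GI fragment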
14-3-3 Bad inh: inhibitors of 14-3-3 zeta/Bad binding, primary screen, biochemical, TR-FRET, bovine 14-3-3 zeta; 14-3-3 protein zeta/delta (Bos taurus), P63103; TR-FRET 14-3-3zeta/Dy647-pBad peptide displacement, 1 h; inhibition, % at 21.7 µM; 0.71% of 220,000 active; AID 781, 2007;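 active = inhibition above about 70%, limit read from the data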;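 also: 0% = full 14-3-3 plus peptide FRET controls and 100% = background without 14-3-3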
UBC9 SUMO inh: inhibitors of in vitro SUMOylation cascade, primary screen, biochemical, HTRF, uHTS. HTRF SUMOylation assay, SAE1/SAE2 + UBC9. inhibition, % at 35 µM. 0.36% of 290,000 active; in the data active = inhibition above about 50%, passing the limit was not always enough
* marks the source's active call; other numbers are inactive results; / = no result given; + = active, no number; ! = not confirmed by another sample; [ ] = another dose, or the depositor's remark.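 The calls were made as follows, unless noted: active = inhibition above about 30% (limit read from the data); inactive = the rest.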

SMILES | p47phox inh | eIF4E 4G PPI | 14-3-3 Bad inh | UBC9 SUMO inh
O=C(Cn1nc(C(=O)O)c2ccccc2c1=O)NC12CC3CC(CC(C3)C1)C2 | -3 | 3 | -4 | -10
CCCCN(CC)CCCNC(=O)CC1Oc2ccccc2NC1=O (configuration not stated) | -6 | -21 | -8 | 1
c1ccc(-c2nc(N3CCN(c4ccccc4)CC3)nc(-n3ccnc3)n2)cc1 | 58* | 5 | 6 | -25
COc1ccccc1NC(=O)c1ccc(S(=O)(=O)N(C)C)cc1 | 8 | 38*[fluorescence artefact?] | 11 | 8
COc1ccc(NC2CCCN(C(=O)COc3ccc(Cl)cc3C)C2)cc1OC (configuration not stated) | / | / | / | -3
CSc1cccc(NC(=S)N(Cc2ccc(C)cc2)Cc2cccnc2)c1 | -13 | 87* | -13 | 8
Cn1nc(N)c2c(-c3ccc(Cl)cc3)c(C#N)c(N)nc21 | 62* | -6 | 8 | 7
O=[N+]([O-])c1ccc(N/N=C/c2ccc(O)c(O)c2O)c(S(=O)(=O)N2CCOCC2)c1 | -15 | 20 | 2 | 40
Cc1ccc(-n2nnnc2SCC#N)cc1 | -12 | -1 | 71* | 19
O=C(Nc1ccc(F)c([N+](=O)[O-])c1)C(=O)c1c(O)[nH]c2ccccc12 | -9 | -5 | -12 | 8
CCn1c2ccccc2c2cc(NC(=O)c3ccco3)ccc21 | -22 | 2 | 91* | -18
CSc1ccc(/C=C(/NC(=O)c2ccc(C)cc2)C(=O)Nc2cccc(F)c2)cc1 | 67* | 3 | 3 | 13
C#CCOCCOCCOCCNc1nc(N2CCN(C(=O)[C@H](Cc3ccc(O)cc3)n3cc([C@@H](N)C(C)CC)nn3)CC2)nc(N2CCN(C(=O)[C@H](Cc3cc4ccccc4[nH]3)n3cc([C@@H](N)Cc4ccc(O)cc4)nn3)CC2)n1 (some centres not stated) | 33* | -3 | 39 | -23
CC(C)CC(COCc1cccc(Cl)c1)N1CCN(C(=O)c2ccc(C(F)(F)F)cc2)CCC1=O (configuration not stated) | -3 | -4 | -10 | -16
c1ccc2[nH]c(-c3ccnc4ccccc34)nc2c1 | +! | 49*![fluorescence artefact?] | 1 | 34
Cn1cc(/C=C2/SC(=O)N(CC(=O)Nc3ccc4c(c3)OCO4)C2=O)c2ccccc21 | -46 | -32 | 22 | 32
O=S(=O)(/N=C(/c1ccccc1)N1CCCCCC1)c1ccccc1 | -9 | 3 | -9 | -35
CC1=NN(c2ccc(Br)cc2)C(=O)/C1=C/c1cccs1 | / | / | / | 59
CCn1c(SCC(=O)N2CCc3ccccc32)nnc1-c1c[nH]c2ccccc12 | -7 | -8 | -13 | 7
N#Cc1ccccc1Cn1c(=O)n(Cc2ccc(C(=O)NCc3ccco3)cc2)c(=O)c2ccccc21 | 30* | 10 | 52 | 4
CC(=O)Nc1ccc(/C(C)=N/NS(=O)(=O)c2ccc(C)cc2)cc1 | -1 | -5 | -13 | -13
Cc1cc(C(F)(F)F)nn1Cc1n[nH]c(=S)n1-c1ccc(Cl)cc1 | 31* | 7 | 27 | -2
CCN(CC)CCN(Cc1cc2ccc(C)c(C)c2[nH]c1=O)C(=S)NCc1ccco1 | -14 | 0 | -7 | -1
O=[N+]([O-])c1cccc(-c2ccc(/C=N/Nc3nc(N4CCCCC4)nc(N4CCCCC4)n3)o2)c1 | 9 | 0 | 1 | 5
OC(COCc1ccc2c(c1)OCO2)CN1CCN(Cc2ccccc2)CC1 (configuration not stated) | -2 | -2 | 79* | 0
SMILES | p47phox inh | eIF4E 4G PPI | 14-3-3 Bad inh | UBC9 SUMO inh
CC1=CC(C)(C)Nc2ccc(Cc3ccc4c(c3)C(C)=CC(C)(C)N4)cc21 | 20 | 9 | 1 | -7
COc1ccc(CN=C2NC(=O)CC(C(=O)Nc3ccc(F)cc3)S2)cc1 (configuration not stated) | 1 | 36* | 86*[fluorescence artefact?] | 9
CC(C)(C)NC(=O)NC(=O)CN1CCN(c2ccccc2)CC1 | -6 | 3 | -8 | -4
O=C(COc1cccc(Br)c1)N/N=C1\CCCc2ccccc21 | 5 | 0 | -12 | -2
COc1ccc(C(=O)OCC(=O)NCc2ccccc2)c(OC)c1OC | -6 | 0 | 0 | 23
N/C(=N\N=C\c1cccs1)SC1CC(=O)N(c2cccc([N+](=O)[O-])c2)C1=O (configuration not stated) | -3 | 1 | 82* | 34
Cc1cc(C)cc(Oc2nn[nH]n2)c1 | 1 | -2 | 71* | -1
CCN(CC)c1ccc(/C=C2\CCC(/C=N/NC(=O)c3ccc(=O)n(C)c3)=C2N2CCOCC2)cc1 | -43 | -2 | 5 | -13
Cc1ccc(C)c(C(=O)NCc2ccncc2)c1 | 2 | 2 | 0 | -10
Nc1ccc(O)c(-c2nc3ccccc3s2)c1 | 17 | 0 | 10 | 24
Cc1ccc(C(=O)N/C(=C\c2cccs2)C(=O)NCCCn2ccnc2)cc1C | -5 | 6 | 1 | -20
Nc1nc(SCC(=O)N2CCCC2)[nH]c(=O)c1NC(=O)c1cccs1 | -67 | -1 | -9 | 12
O=C(Cc1ccccc1[N+](=O)[O-])Nc1ccc(S(=O)(=O)N2CCCC2)cc1 | / | / | / | -11
Cc1ccc(-c2nnn3c2nc(Cl)c2ccccc23)cc1 | -7 | -3 | 91* | 8
CC(=O)NCCNC(=O)c1ccc(NC2=NC3CS(=O)(=O)CC3S2)cc1 (configuration not stated) | -1 | -4 | -2 | 16
O=C(NCc1ccco1)c1c2c(nc3ccccc13)CCC2 | 2 | / | / | 17
O=C1CN(C(=O)c2cccs2)c2ccccc2N1 | 4 | 47* | 53 | 4
CCOC(=O)C1(Cc2cccc(OC)c2)CCN(Cc2cc(OC)ccc2OC)CC1 | 1 | 2 | 80* | 12
CN(C)c1ccc(C2C3C(=O)NC(=O)C3ON2c2ccc(Cl)cc2)cc1 (configuration not stated) | -6 | 0 | -2 | 9
N#CC(=C=[N-])c1nc2ccccc2nc1-[n+]1cccc(NC(=O)c2cccs2)c1 | 48* | -6 | 2 | 26
COc1ccc2nc(N=Nc3c(O)ccc4ccccc34)sc2c1 | 34* | -8 | 23 | -4
Cc1cc(/C=C2\C(=O)NN(c3ccccc3)C2=O)c(C)n1-c1ccccc1O | -14 | -3 | 4 | 60*
Oc1oc(-c2ccccc2Br)nc1C=Nc1ccc(Br)cn1 | 23 | 19 | 76* | 46
CSc1nnc(C)c(=O)n1COC(=O)COc1ccc(Cl)cc1Cl | 48* | -8 | -9 | -39
OC1(c2cccnc2)CCN(Cc2nnnn2C2CCCCC2)CC1 | 0 | 6 | 84* | 16
SMILES | p47phox inh | eIF4E 4G PPI | 14-3-3 Bad inh | UBC9 SUMO inh
CN1C(=O)NC(c2ccccc2)C2=C1CN(c1ccc3ccccc3c1)C2=O (configuration not stated) | 25 | -40 | 84* | 40
CC1(c2nnc(-c3ccccc3)o2)CC(c2cccnc2)=NO1 (configuration not stated) | -29 | -5 | -6 | 24
O=C(Nc1nc(=S)ss1)c1ccc(Cl)cc1Cl | -16 | 10 | 80* | -4
COc1ccc(S(=O)(=O)NCCCN2CCCC2=O)cc1OC | / | / | / | 9
CCOc1ccc(NS(=O)(=O)c2ccc3c(c2)N(C(C)=O)CCS3)cc1 | / | / | / | 6
O=C(CN1CCc2ccccc2C1)Nc1cccc(S(=O)(=O)N2CCCC2)c1 | 9 | 2 | 80* | 20

Bioassay records deposited in PubChem by several laboratories.
